Experiment [1] in a line: inhibitors of CD8+ T cell-vesicle binding, pilot screen, LFA-1/ICAM-1 modulator project, MLPCN validation set, flow cytometry (AID 2523;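 active means response below a set limit, under 55% cells CD8-positive and vesicle-bound, and CD8 cells' 90th-percentile brightness under 279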;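 on vesicle binding response: mean PE anti-B7-1 fluorescence of CD8+ cells relative to row control; 100% = QL9-loaded vesicles with DMSO vehicle in the same plate row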). The following applies: 2C mouse CD8+ T cells, at 7 µM, stronger effect = lower value; double positive events: measured here: CD8+/vesicle+ event percentage. (In general: In flow cytometry, cells or beads pass a laser one at a time.)
Experiment [2] addresses Integrin beta-1 (Homo sapiens) + Integrin alpha-4 (Homo sapiens) (UniProt P13612+P05556). The experiment is described as follows: inhibition of HUTS-21 binding to VLA-4, pilot screen, VLA-4 allosteric modulator project, U937 cells, HUTS-21 mAb, flow cytometry, validation set (AID 2674;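 active means inhibition above 50%, about 3 SD of the validation set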;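 further: antibody binding induced by the VLA-4 ligand LDV present at three times its Kd; 0% = LDV ligand with antibody and no compound and 100% = antibody without LDV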). To be noted: HUTS-21 LIBS mAb binding, at 6.7 µM, stronger effect = higher value, binding induced by LDV ligand.

A short description of experiment [3]: superoxide lowering in aged yeast cells, pilot screen, validation compound set (AID 2706;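 active means superoxide response below 65% of plate, a cut near 3 SD across the whole screen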;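 further: yeast exposed to compound for one week at 30 degrees C before staining; 100% = mean of all compound wells on the same plate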). To be noted: S. cerevisiae aging, superoxide DHE fluorescence; at 10 µM, stronger effect = lower value.
Experiment [4] addresses Beta-adrenergic receptor kinase 1 (Homo sapiens) (UniProt P25098). The experiment in a line: GRK2 binders displacing RNA aptamer, biochemical, validation, human GRK2, bead flow cytometry (AID 488806;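 active means aptamer binding inhibition above 30%, about 3 SD of noise from non-fluorescent compounds; inactive means inhibition at or below 30%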). The following applies: bead-bound GRK2, FAM-aptamer displacement, at 10 µM, stronger effect = higher value.
For experiment [5], the target named is Beta-2 adrenergic receptor (Homo sapiens) (UniProt P07550). The experiment is described as follows: beta2AR agonists driving receptor internalization, pilot screen, cell-based, FAP fluorogen, flow cytometry, validation set (AID 504459;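 active means percent response above 42, roughly 3 SD of non-fluorescent test compounds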;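 further: agonist-driven loss of surface beta2AR via internalization measured by FAP dye flow cytometry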). The following applies: Am2.2-beta2AR cells, FAP surface receptor flow cytometry; at 10 µM; stronger effect = higher value.
Beta-2 adrenergic receptor (Homo sapiens), sequence (P07550 whole entry, looked up): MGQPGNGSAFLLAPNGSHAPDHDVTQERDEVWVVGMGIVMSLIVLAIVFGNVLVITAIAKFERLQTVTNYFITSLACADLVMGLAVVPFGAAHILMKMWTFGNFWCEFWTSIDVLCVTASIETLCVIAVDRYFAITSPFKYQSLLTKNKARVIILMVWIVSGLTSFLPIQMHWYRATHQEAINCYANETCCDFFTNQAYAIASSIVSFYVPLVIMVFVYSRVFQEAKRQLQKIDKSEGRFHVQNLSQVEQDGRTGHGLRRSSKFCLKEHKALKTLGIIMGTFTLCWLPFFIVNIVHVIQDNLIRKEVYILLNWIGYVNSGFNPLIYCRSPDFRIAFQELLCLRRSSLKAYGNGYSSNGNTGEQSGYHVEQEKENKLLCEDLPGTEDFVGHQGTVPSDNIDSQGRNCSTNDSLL
In experiment [6] the target is AP-2 complex subunit beta (Homo sapiens) (UniProt P63010). The experiment is described as follows: inhibitors of arrestin peptide binding to AP2, pilot screen, biochemical, validation set, GST-AP2 beads, flow cytometry (AID 504541).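 Further: AP2 carries R879A mutation and is captured from E. coli lysate; bead-bound FITC arrestin peptide fluorescence measuring arrestin peptide binding to AP2; 0% = DMSO wells and 100% = excess unlabeled arrestin peptide control.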 To be noted: FITC arrestin peptide, at 10 µM, stronger effect = higher value, AP2 beta2 appendage fragment, R879A mutant.
AP-2 complex subunit beta (Homo sapiens), sequence (P63010 whole entry, looked up, the tested form may be a part, one chain of several): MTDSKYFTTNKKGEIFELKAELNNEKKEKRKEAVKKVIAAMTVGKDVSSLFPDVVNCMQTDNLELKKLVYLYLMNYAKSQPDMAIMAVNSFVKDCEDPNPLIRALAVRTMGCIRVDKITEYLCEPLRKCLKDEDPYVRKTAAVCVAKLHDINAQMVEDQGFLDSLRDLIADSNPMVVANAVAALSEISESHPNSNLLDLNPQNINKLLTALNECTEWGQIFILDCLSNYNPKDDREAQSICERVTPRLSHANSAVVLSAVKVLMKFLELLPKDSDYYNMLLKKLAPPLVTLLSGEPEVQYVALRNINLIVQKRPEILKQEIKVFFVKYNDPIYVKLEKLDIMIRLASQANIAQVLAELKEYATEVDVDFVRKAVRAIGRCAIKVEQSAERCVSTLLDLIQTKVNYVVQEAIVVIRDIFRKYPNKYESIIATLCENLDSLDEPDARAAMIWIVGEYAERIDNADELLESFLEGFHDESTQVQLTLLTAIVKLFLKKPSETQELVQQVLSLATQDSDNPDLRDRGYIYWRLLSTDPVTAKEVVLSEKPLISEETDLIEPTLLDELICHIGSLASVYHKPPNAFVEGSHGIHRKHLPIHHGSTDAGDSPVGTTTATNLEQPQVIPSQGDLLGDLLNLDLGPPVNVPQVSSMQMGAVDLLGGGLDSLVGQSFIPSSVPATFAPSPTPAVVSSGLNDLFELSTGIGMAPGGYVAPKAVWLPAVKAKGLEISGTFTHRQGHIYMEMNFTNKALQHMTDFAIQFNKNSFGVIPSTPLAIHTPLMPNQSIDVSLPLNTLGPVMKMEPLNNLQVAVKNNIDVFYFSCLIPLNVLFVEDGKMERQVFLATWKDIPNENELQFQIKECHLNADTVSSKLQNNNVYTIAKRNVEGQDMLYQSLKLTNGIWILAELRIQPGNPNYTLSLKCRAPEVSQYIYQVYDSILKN
Experiment [7] is described as follows: yeast V-ATPase proton transport modulators, S. cerevisiae, pHLuorin, HTS validation (AID 504600; in the data active means response above about 15%;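 further: plate controls were DMSO for no effect and reference compound for full effect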). The following applies: S. cerevisiae pHLuorin cytosolic pH, at 10 µM, stronger effect = higher value.
The test system of experiment [8] is anti-desmoglein-3 scFv antibody binding to human DSG3. The experiment in a line: inhibitors of anti-DSG3 scFv binding to DSG3, pilot screen, biochemical, validation compound set, bead-based, flow cytometry (AID 588368;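 active means binding below the plate cutoff, the plate median minus 3 SD, with a reading above zero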;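 further: signal is the median channel fluorescence of bead-bound GFP antibody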). To be noted: Protein G beads, DSG3-Fc, scFv-GFP binding, at 10 µM, stronger effect = lower value.
Experiment [9] can be described thus: inhibitors of fungal efflux pumps CDR1, CDR2, MDR1, pilot screen, validation compound set, multiplex, phenotypic (AID 588506;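 active means efflux inhibition above 0.42, the validation set average plus 4 SD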;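 further: Nile Red retained in cells so higher fluorescence means more efflux inhibition; 0 = negative control wells and 1 = enniatin B 25 µM full block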). To be noted: S. cerevisiae pump-expressing triplex, Nile Red efflux flow cytometry; at 10 µM; stronger effect = higher value; the pumps come from Candida albicans.
Experiment [10] has as its target ATP-binding cassette sub-family B member 6 (Homo sapiens) (UniProt Q9NP58). The experiment is described as follows: ABCB6 transporter inhibitors, pilot screen, K562-ABCB6 cells, flow cytometry, validation set (AID 588550;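 active means inhibition above the screen-wide mean plus 3 SD, about 51%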;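 further: 0% = DMSO wells and 100% = benzethonium chloride 70 µM positive control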). To be noted: K562-ABCB6 porphyrin accumulation, 1 h, at 10 µM, stronger effect = higher value.
A short description of experiment [11]: promoters of myeloid differentiation in arrested cells, primary screen, cell-based, GFP/MAC1 double positive, flow cytometry, validation set (AID 588685;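 active means differentiation response of at least 50%, scaled between solvent and reference control, from cells with both markers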;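 further: compound exposure lasts four days before antibody staining and flow analysis; 0% = DMSO wells and 100% = 5 µM fulvestrant positive control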). The following applies: ER-HoxA9 marrow cells, stronger effect = higher value, normalized: vehicle 0, fulvestrant 100.

The structures appear in SMILES notation. The source made the active and inactive calls.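 How the source made its calls, unless noted: active means inhibition above 54%, about 3 SD of non-fluorescent compounds; inactive means the rest.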

Usually inhibition stands for the relative decrease from the control value, in per cent.

Beta-adrenergic receptor kinase 1 (Homo sapiens), sequence (P25098 whole entry, looked up): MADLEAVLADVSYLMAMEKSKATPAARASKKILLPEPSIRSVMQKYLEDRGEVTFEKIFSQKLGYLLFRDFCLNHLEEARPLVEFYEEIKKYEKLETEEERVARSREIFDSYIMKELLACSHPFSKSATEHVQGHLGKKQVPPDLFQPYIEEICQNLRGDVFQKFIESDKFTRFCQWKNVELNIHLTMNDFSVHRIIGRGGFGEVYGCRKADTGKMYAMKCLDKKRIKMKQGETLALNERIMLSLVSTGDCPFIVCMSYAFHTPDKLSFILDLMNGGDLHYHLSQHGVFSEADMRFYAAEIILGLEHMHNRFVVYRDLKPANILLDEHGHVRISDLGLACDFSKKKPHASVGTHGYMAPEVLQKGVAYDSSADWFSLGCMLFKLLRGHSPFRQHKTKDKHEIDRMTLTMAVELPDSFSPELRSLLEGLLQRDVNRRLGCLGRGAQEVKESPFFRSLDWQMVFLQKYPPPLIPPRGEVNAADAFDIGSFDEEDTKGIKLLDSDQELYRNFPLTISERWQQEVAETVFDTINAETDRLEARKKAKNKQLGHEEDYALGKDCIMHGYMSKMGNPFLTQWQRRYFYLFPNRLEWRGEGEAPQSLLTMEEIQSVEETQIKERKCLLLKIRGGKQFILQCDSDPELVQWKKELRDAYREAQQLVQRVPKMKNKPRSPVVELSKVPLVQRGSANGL
ATP-binding cassette sub-family B member 6 (Homo sapiens), sequence (Q9NP58 whole entry, looked up): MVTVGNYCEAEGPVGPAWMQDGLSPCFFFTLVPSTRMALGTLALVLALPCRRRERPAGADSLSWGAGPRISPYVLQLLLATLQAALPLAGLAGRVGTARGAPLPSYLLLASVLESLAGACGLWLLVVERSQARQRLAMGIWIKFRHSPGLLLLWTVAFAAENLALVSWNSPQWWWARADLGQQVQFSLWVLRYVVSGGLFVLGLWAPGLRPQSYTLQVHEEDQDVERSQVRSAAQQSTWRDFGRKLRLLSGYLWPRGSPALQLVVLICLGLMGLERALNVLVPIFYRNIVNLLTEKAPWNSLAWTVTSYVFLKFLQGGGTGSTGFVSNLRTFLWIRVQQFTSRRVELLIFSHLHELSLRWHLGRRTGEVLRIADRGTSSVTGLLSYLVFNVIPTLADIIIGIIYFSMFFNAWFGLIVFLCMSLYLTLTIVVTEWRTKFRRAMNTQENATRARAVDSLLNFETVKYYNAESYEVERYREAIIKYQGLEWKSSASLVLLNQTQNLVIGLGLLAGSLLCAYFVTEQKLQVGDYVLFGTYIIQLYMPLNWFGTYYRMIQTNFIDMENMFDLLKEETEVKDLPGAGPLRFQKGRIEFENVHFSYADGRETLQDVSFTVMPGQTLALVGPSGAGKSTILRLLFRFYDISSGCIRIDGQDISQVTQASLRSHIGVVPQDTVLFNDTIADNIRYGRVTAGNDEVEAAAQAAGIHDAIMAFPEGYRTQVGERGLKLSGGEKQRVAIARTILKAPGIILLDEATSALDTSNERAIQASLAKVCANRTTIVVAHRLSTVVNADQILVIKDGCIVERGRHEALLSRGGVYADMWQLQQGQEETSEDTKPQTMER
Integrin beta-1 (Homo sapiens) + Integrin alpha-4 (Homo sapiens), sequence (P05556 whole entry, looked up): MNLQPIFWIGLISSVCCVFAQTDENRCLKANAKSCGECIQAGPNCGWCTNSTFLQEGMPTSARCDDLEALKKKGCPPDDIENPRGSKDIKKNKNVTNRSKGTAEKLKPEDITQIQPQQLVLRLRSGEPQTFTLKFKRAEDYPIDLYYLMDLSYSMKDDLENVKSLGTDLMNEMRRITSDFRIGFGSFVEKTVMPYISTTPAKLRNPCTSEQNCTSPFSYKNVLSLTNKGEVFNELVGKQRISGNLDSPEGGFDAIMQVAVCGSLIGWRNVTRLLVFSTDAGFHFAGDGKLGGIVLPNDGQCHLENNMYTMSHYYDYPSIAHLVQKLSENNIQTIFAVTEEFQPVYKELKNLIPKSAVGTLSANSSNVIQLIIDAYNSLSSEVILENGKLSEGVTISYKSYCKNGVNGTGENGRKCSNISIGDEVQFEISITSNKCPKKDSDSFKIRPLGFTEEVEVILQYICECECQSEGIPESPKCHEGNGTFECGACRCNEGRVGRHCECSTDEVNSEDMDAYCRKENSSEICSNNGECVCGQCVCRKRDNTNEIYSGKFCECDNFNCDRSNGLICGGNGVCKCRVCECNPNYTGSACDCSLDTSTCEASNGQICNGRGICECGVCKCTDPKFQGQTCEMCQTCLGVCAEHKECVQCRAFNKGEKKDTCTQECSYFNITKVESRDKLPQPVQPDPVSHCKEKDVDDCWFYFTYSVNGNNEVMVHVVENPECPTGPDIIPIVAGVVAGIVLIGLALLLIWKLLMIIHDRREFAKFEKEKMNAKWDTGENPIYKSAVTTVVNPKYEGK
Integrin beta-1 (Homo sapiens) + Integrin alpha-4 (Homo sapiens), sequence (P13612 whole entry, looked up): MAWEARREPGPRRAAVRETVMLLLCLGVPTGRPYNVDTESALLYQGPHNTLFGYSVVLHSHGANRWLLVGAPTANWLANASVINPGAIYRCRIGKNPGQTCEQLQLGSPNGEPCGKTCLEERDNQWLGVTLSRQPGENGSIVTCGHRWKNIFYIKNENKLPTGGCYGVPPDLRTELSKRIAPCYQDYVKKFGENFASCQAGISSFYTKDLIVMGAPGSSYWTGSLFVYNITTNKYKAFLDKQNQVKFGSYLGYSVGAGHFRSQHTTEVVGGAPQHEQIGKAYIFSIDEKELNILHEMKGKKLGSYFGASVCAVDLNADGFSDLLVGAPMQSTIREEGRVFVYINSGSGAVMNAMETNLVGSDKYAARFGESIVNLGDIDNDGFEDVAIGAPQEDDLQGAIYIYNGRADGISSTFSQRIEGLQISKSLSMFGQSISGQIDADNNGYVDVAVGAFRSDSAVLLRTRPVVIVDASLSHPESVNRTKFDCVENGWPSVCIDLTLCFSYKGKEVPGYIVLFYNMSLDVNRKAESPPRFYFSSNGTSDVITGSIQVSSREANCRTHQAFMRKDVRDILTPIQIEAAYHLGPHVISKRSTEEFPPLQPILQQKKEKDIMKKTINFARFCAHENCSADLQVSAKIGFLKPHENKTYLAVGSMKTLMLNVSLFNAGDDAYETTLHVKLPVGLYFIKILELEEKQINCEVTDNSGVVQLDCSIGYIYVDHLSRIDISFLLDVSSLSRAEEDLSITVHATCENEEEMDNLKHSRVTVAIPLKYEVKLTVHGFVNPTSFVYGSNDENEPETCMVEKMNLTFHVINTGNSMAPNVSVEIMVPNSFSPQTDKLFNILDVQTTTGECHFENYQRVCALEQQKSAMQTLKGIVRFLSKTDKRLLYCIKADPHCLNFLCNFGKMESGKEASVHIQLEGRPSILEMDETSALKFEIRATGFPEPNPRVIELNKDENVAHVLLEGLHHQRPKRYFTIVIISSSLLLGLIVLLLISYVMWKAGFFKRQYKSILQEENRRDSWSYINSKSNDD

As for `COc1ccc(CC(=O)N2CC3(C)CC2CC(C)(C)C3)cc1OC` (centres undefined), the double positive events in [1] was found to be 64.1%. In experiment [1], the vesicle binding response was 255% (inactive). Also, the inhibition is -5.89% (inactive) in [2], -2.57% (inactive) in [6] and 3% (inactive) in [10]. The superoxide response (% of plate) in experiment [3] is 91.8% (inactive). In experiment [4], the aptamer binding inhibition is 1% (inactive). The response is -7.91% (inactive) in [5] and 1.81% (inactive) in experiment [7]. The binding (% of control) in experiment [8] is 102% (inactive). Besides, the efflux inhibition (fraction of control) in experiment [9] is 0.44 (active). The differentiation response in experiment [11] was 5.6% (inactive).
In experiment [1], `CN(C)CCOc1ccccc1Cc1ccccc1` gave a double positive events of 69.2%. For the same compound, the vesicle binding response in [1] is 210% (inactive). In addition, the inhibition was 23.6% (inactive) in [2], -8.22% (inactive) in [6] and 14% (inactive) in experiment [10]. For the same compound, in [3], the superoxide response (% of plate) was 85.8% (inactive). For the same compound, in experiment [4], the aptamer binding inhibition is 4% (inactive). For the same compound, the values for the response in [5] and in experiment [7] were -20.2% (inactive) and -1.1% (inactive), respectively. Moreover, the binding (% of control) in experiment [8] was 104% (inactive). Further, the efflux inhibition (fraction of control) in experiment [9] was -0.13 (inactive). Besides, the differentiation response in experiment [11] was -1.05% (inactive).
With `O[C@@H](CNC[C@H](O)c1ccccc1)c1ccccc1`, the double positive events in experiment [1] turned out to be 62.7%. The vesicle binding response in experiment [1] was 156% (inactive). Also, the inhibition in experiment [2] is -27.7% (inactive); in experiment [6] it was 9.85% (inactive); in experiment [10], 1% (inactive). For the same compound, the superoxide response (% of plate) in experiment [3] is 99.8% (inactive). The aptamer binding inhibition in experiment [4] is -3% (inactive). In addition, the figures for the response in experiment [5] and in [7] were 43.5% (active) and 0.68% (inactive), respectively. For the same compound, the binding (% of control) in [8] is 102% (inactive). For the same compound, in experiment [9], the efflux inhibition (fraction of control) was 0.01 (inactive). For the same compound, in [11], the differentiation response was 21.6% (inactive).
As for `CCc1cn([C@H]2C[C@H](O)[C@@H](CO)O2)c(=O)[nH]c1=O`, the double positive events in [1] came to 71.1%. Moreover, the vesicle binding response in experiment [1] was 232% (inactive). Moreover, the inhibition in [2] was -0.33% (inactive); in experiment [6], 3.19% (inactive); in [10], 16% (inactive). Moreover, in experiment [3], the superoxide response (% of plate) is 95.6% (inactive). The aptamer binding inhibition in experiment [4] was -1% (inactive). Further, the response in [5] is 7.43% (inactive); in experiment [7], -0.71% (inactive). The binding (% of control) in experiment [8] was 100% (inactive). Further, the efflux inhibition (fraction of control) in [9] is -0.42 (inactive). Also, the differentiation response in experiment [11] was 1.64% (inactive).
In experiment [1], `COc1ccc(C(=O)C2CCCCC2=O)cc1` (centres undefined) returned a double positive events of 67.8%. Also, in experiment [1], the vesicle binding response is 193% (inactive). For the same compound, the inhibition in experiment [2] was 9.1% (inactive); in experiment [6], 2.47% (inactive); in experiment [10], 16% (inactive). Besides, the superoxide response (% of plate) in experiment [3] is 100% (inactive). The aptamer binding inhibition in [4] is 0% (inactive). Also, the response is 15.9% (inactive) in [5] and -6% (inactive) in experiment [7]. For the same compound, in experiment [8], the binding (% of control) was 101% (inactive). Moreover, the efflux inhibition (fraction of control) in experiment [9] is 0.04 (inactive). In addition, the differentiation response in experiment [11] was -7.94% (inactive).
In [1], `COc1ccc(/C=C2\CCc3ccccc3C2=O)c(OC)c1OC` had a double positive events of 68.5%. In [1], the vesicle binding response was 262% (inactive). The inhibition in experiment [2] was 2.3% (inactive); in experiment [6], -2.94% (inactive); in experiment [10], 5% (inactive). In [3], the superoxide response (% of plate) is 94.8% (inactive). Besides, the aptamer binding inhibition in experiment [4] is 3% (inactive). Besides, the response is -0.85% (inactive) in experiment [5] and 5.35% (inactive) in [7]. For the same compound, the binding (% of control) in experiment [8] was 102% (inactive). For the same compound, in experiment [9], the efflux inhibition (fraction of control) was 0.15 (inactive). For the same compound, the differentiation response in experiment [11] is 31.2% (inactive).
With `O=C(Nc1cccc(-c2nc3ncccc3o2)c1)c1ccccc1`, the double positive events in experiment [1] is 56.1%. The vesicle binding response in experiment [1] was 159% (inactive). Moreover, the inhibition in experiment [2] was 2.3% (inactive); in [6], -1.86% (inactive); in experiment [10] it was 0% (inactive). Moreover, the superoxide response (% of plate) in experiment [3] is 106% (inactive). The aptamer binding inhibition in experiment [4] is 1% (inactive). For the same compound, the response in experiment [5] was 17.2% (inactive); in [7], 7.44% (inactive). Also, the binding (% of control) in experiment [8] is 102% (inactive). For the same compound, the efflux inhibition (fraction of control) in [9] is -0.06 (inactive). In experiment [11], the differentiation response was -16.8% (inactive).

The values above are taken from PubChem BioAssay.
